Most compounds without a hit are left out; they make up all but 2% or so of the library.
FUS yeast rescue – suppressors of FUS proteinopathy in yeast | S. cerevisiae FUS-expressing, growth rescue, OD600, 24 h | Potency, µM (doses to about 76.6 µM), usual class: activators | actives 0.24% (n = 390,000) | AID 1347120;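 also: potency is read from the fitted curve at half-maximal effect; plate controls were DMSO vehicle for no effect and reference control for full effect; nearly all actives have a fitted effect of over 55% in size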
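Yeast expressing FUS under galactose induction, OD 0.005 in 2% galactose medium; compounds in a dilution series, 24 h at 30C. Growth rescue by absorbance at 600 nm; CP55940 positive control, DMSO negative.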
LDHA block – blocks human lactate dehydrogenase A. P00338. purified LDHA, NADH/diaphorase-resazurin fluorescence; stronger effect = lower value. activity change, % (values are at about 110 or 230 µM). actives 0.15% (n = 480,000); in the data active = activity change below about -30%; inconclusive = mostly about -25% to -30%;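 also: plate controls were DMSO wells for no effect and wells without enzyme for full effect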
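Human LDH5 at 2 nM final in Tris HCl pH 7.4 with 0.06 mM NADH and 0.2 mM pyruvate, reacted 5 minutes at room temperature. Remaining NADH coupled via diaphorase/resazurin; resorufin fluorescence read at 0 and 20 minutes, normalized to enzyme-free and DMSO wells.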
IDH1 R132H inh – blocks human mutant IDH1 R132H enzyme. actives 0.093% (n = 390,000). AID 602179. IDH1-R132H enzyme, NADPH consumption, diaphorase/resazurin fluorescence. Potency, µM (doses to about 76.6 µM), for the others: at the top dose activity change, negative = inhibition, actives largely listed as inhibitors; also: potency is read from the fitted curve at half-maximal effect; % is scaled to controls: 0 for no effect and ±100 for the full control effect; nearly all actives have a fitted effect of over 65% in size
Target sequence (O75874 whole entry R132H, stated change not applied): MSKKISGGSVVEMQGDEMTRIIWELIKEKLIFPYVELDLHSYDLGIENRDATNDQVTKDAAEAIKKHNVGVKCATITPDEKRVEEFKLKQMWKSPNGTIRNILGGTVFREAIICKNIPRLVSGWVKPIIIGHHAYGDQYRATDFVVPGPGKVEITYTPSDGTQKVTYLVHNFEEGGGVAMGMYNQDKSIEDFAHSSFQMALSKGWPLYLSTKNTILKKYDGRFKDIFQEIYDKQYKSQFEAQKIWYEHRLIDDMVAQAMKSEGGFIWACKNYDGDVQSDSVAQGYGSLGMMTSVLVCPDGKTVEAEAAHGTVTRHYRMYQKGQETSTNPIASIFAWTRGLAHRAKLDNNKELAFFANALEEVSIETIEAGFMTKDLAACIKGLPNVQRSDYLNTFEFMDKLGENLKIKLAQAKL
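IDH1-R132H (0.5 ug/mL) preincubated 30 min with compound, then NADPH (0.016 mM) and alpha-KG (2 mM) added; 80 min at RT, pH 7.5. Remaining NADPH coupled via diaphorase/resazurin to fluorescence (540/590 nm); concentration-response curves normalized to no-enzyme control.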
Abeta rescue – compounds reversing amyloid beta toxicity in yeast. actives 0.063% (n = 410,000). yeast expressing A-beta42, growth rescue, OD600, 48 h; response scale: 0% DMSO, 100% iron-clioquinol control. Potency, µM (doses to about 46.1 µM), actives largely listed as activators. AID 1347071; also: potency is read from the fitted curve at half-maximal effect; nearly all actives have a fitted effect of over 55% in size
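Yeast growth medium received pinned compounds, then yeast cells expressing toxic A-beta were added; plates incubated at 30 C for 48 hr. Growth read as absorbance at 600 nm, normalized to DMSO and equimolar FeCl3 plus clioquinol controls.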
TDP-43 yeast inh – rescues yeast growth from TDP-43 toxicity | TDP-43 expressing yeast growth rescue, BacTiter-Glo, 24 h | Potency, µM (series often up to 46.1 µM), for inactives: at the top dose growth rescue (activation), actives largely listed as activators | actives 1.8% (n = 410,000); also: potency is read from the fitted curve at half-maximal effect; % of control where 0% means no effect; nearly all actives have a fitted effect of over 50% in size
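Yeast cells expressing TDP-43 under galactose induction are exposed to compounds for 24 hr at 30 deg C. BacTiter-Glo luminescence measures growth, so protective compounds score as activators.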
aSyn yeast inh – rescues yeast growth from alpha-synuclein toxicity; Yeast expressing alpha-synuclein, growth rescue, BacTiter-Glo, 24 h; AID 652106; Potency, µM (series often up to 46.1 µM), for inactives: top-dose growth rescue (activation), usual class: activators; actives 0.14% (n = 370,000); also: potency is read from the fitted curve at half-maximal effect; % of control where 0% means no effect; nearly all actives have a fitted effect of over 65% in size
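Readout is rescue of growth in alpha-synuclein-expressing yeast, so inhibitors of toxicity appear as activators. Growth after 24 hr at 30 deg C in galactose medium is quantified by luminescence.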
Resorufin autofl – autofluorescence interference, mutant IDH1 hit counter-screen. shares compounds with IDH1 R132H inh. Resorufin detection reagent fluorescence interference, cell-free. inhibition of signal, % at 51.2 µM. 750 tested, under 10 active. AID 623980;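 also: 0% = wells with normal resorufin and full inhibition = wells lacking resorufin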
IDH1 WT – wild-type IDH1 (human) inhibition counterscreen; shares compounds with IDH1 R132H inh; WT IDH1 enzyme, NADPH diaphorase/resazurin fluorescence; Potency, µM (doses to about 115 µM), without a hit: top-dose activity change, negative = inhibition, hits mostly inhibitors; actives 9% (n = 750); AID 623995;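 also: potency is read from the fitted curve at half-maximal effect; 0% = full WT IDH1 enzyme control and full inhibition = no enzyme wells; nearly all actives have a fitted effect of over 55% in size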
Target sequence (O75874 whole entry, looked up): as the sequence (O75874 whole entry R132H, stated change not applied) above, with H132R counted along it
IDH1 R132H conf – mutant IDH1 (human) inhibition, confirmed. shares compounds with IDH1 R132H inh. IDH1 R132H enzyme, NADPH diaphorase/resazurin fluorescence. AID 624002. Potency, µM (series often up to 76.6 µM), inactives show at the top dose activity change, negative = inhibition, actives largely listed as inhibitors. actives 83% (n = 750); also: potency is read from the fitted curve at half-maximal effect; nearly all actives have a fitted effect of over 50% in size
Active calls of the source: *; i = inactive; ? = inconclusive; . = no result shown. Unless noted, calls follow the shape of the dose curve; as a rule, active = well fitted curve in the direction sought with a large enough effect; inconclusive = small, poorly fitted or top-dose-only effect, or another doubt; inactive = no such curve, though single readings can be large; an effect the other way counts as inactive or inconclusive.

SMILES | FUS yeast rescue | LDHA block | IDH1 R132H inh | Abeta rescue | TDP-43 yeast inh | aSyn yeast inh | Resorufin autofl | IDH1 WT | IDH1 R132H conf
C/C(=N\NC(=S)Nc1ccccc1)c1cccc(C(F)(F)F)c1 | . | -2 | . | . | . | . | . | . | .
Fc1cc(Br)ccc1NC(=S)Nc1ccccc1 | . | -4 | 1% | i | ? | -8% | . | . | .
Cc1ccc(C2c3c(-c4cc(C)ccc4O)n[nH]c3C(=O)N2Cc2ccco2)cc1 (stereo not given) | i | 11 | 35µM* | i | ? | . | -4 | -4% | 45µM*
O=C(O)CNc1ccccc1 | . | 5 | . | . | . | . | . | . | .
COc1ccc(C(C)=O)cc1CN1CCCc2ccccc21 | . | 8 | . | . | . | . | . | . | .
CC(C)=CCc1c2c(c3occ(-c4ccc(O)c(O)c4)c(=O)c3c1O)C=CC(C)(C)O2 | . | -2 | 52µM* | i | -60% | -63% | 0 | -12% | 45µM*
Cc1cc(O)c(C(C)C)cc1C1(c2cc(C(C)C)c(O)cc2C)OC(=O)c2ccccc21 | i | 0 | 16µM* | i | . | 2% | 0 | -6% | 16µM*
O=C1/C(=C/c2ccncc2)Oc2cc(OS(=O)(=O)c3ccccc3)ccc21 | i | -10 | 46µM* | i | 11% | 9% | -2 | ? | 16µM*
O=C(NCc1ccco1)C(c1ccccc1)N(C(=O)Cc1cccs1)c1ccccc1F (stereo not given) | i | -6 | 21µM* | i | 0% | 4% | -4 | -1% | 14µM*
CNc1nnc(SCc2cccc(C#N)c2)s1 | . | 1 | . | . | . | . | . | . | .
CCCCC(=O)Nc1sc2c(c1-c1nc3ccccc3s1)CCN(C(C)C)C2 | . | 11 | . | . | . | . | . | . | .
NNC(=S)Nc1ccc(Br)cc1 | . | -16 | . | . | . | . | . | . | .
CCC(=O)N1CCN(c2ccc(Cl)cc2NC(=O)c2ccc([N+](=O)[O-])o2)CC1 | i | -4 | -6% | i | -10% | 9% | . | . | .
C=C(C)Cc1c(C)c(C#N)c2nc3ccccc3n2c1N1CCCCC1 | i | -2 | ? | i | ? | 8% | -2 | -1% | 14µM*
CCOc1ccc2ncc(C#N)c(Nc3cc(OC)c(OC)c(OC)c3)c2c1 | . | 15 | . | . | . | . | . | . | .
Cc1ccc([C@@H]2C3COCC=C3C(C#N)=C(N)C2(C#N)C#N)o1 (stereo not given in full) | i | 22 | ? | i | -15% | -7% | 3 | 4% | ?
CCCCN1C(=O)c2[nH]nc(-c3ccccc3O)c2C1c1cc(Br)c(O)c(OC)c1 (stereo not given) | ? | 4 | 28µM* | i | 21% | . | 1 | 40µM* | 8.9µM*
CCc1ccc(-n2c(=O)c3c(C)c(C(=O)N(C)C)sc3n(Cc3cccc(C)c3)c2=O)cc1 | i | -1 | ? | i | -6% | . | -3 | -10% | 32µM*
CC(C)OC(=O)CSc1nc(N2CCOCC2)c2c(c1C#N)CC(C)(C)OC2 | i | -5 | ? | i | 2% | 9% | -7 | 5% | 35µM*
Cc1ccsc1C1Nc2ccc3ncccc3c2C2=C1C(=O)CC(C)(C)C2 (stereo not given) | 13µM* | -3 | ? | i | -23% | 2% | -19 | ? | 2.8µM*
O=C(O)CCCCCN1C(=O)/C(=C/c2cn(-c3ccccc3)nc2-c2cccs2)SC1=S | i | -1 | ? | i | -12% | 7% | -2 | 1% | 35µM*
COc1cc2c(O)c3c(c(-c4ccc5c(c4)OCO5)c2cc1OC)C(=O)OC3 | 8.9µM* | 13 | ? | i | -17% | -10% | -3 | ? | 25µM*
CC(C)(C)c1ccc(C2NC(=O)c3n[nH]c(-c4cccs4)c32)cc1 (stereo not given) | i | -15 | ? | i | ? | . | 0 | 0% | 40µM*
Cn1cc(S(=O)(=O)c2cccc(Cl)c2)c(=O)c2cc(F)c(N3CCCCC3)cc21 | i | 1 | ? | i | 0% | . | 3 | 3% | 13µM*
Cc1c(NC(=O)COC(=O)c2c3c(nc4ccccc24)CCCC3)c(=O)n(-c2ccccc2)n1C | i | -2 | 2% | i | -5% | 0% | . | . | .
SMILES | FUS yeast rescue | LDHA block | IDH1 R132H inh | Abeta rescue | TDP-43 yeast inh | aSyn yeast inh | Resorufin autofl | IDH1 WT | IDH1 R132H conf
NNC(=O)CN1C(c2ccc(Cl)cc2)=Nc2ccc(Br)cc2C1c1ccccc1 (stereo not given) | ? | -4 | ? | i | -1% | 6% | -13 | ? | -13%
Clc1ccc2c(c1)c1ccccc1n2CN1CCOCC1 | i | -5 | 3% | i | ? | -5% | . | . | .
Clc1ccc(-c2nc3c4cnn(-c5ccccc5Br)c4ncn3n2)c(Cl)c1 | i | -6 | . | i | ? | . | . | . | .
CCC1C2CN(C(C)=O)CC=C2C(C#N)=C(N)C1(C#N)C#N (stereo not given) | i | 6 | ? | i | -2% | 2% | -8 | 38% | 45µM*
Cc1ccc(COC(=O)c2ccccc2C(=O)c2ccc(Cl)cc2)cc1 | . | 7 | . | . | . | . | . | . | .
O=C(O)CCCC(=O)NCCN1CCCC1 | . | 10 | . | . | . | . | . | . | .
CCOC(=O)C1=C(O)/C(=C/c2ccc(OCC(=O)O)c(OCC)c2)SC1=Nc1ccc(OC)cc1 | i | -3 | 46µM* | i | -2% | -6% | 8 | 50µM* | ?
CCOc1ccc(CCN2C(=O)C(=O)N([C@@H](Cc3ccc(O)cc3)CN3CCC[C@@H]3CN3C(=O)C(=O)NC[C@@H]3Cc3ccccc3)C[C@@H]2Cc2ccccc2)cc1 | i | 0 | 32µM* | i | 4% | 1% | -6 | 5% | 10µM*

Screening results (PubChem BioAssay)
